Screens as filed in PubChem.
CHO-K1 Ca antag = counter-screen for M1 antagonists: effect in parental CHO-K1 cells. hit rate 0.6% among 360,000. AID 602250. inhibition, % at 3 µM. ATP-induced calcium, Fluo-8 fluorescence;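 active = inhibition above a per-plate cutoff, the plate's mean sample inhibition plus 3 SD, cut at about 24% in these data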;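 also: 0% = DMSO plus EC80 ATP and 100% = DMSO alone without ATP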
M1 antag = human M1 muscarinic receptor antagonists, primary screen, CHO-K1 cells, Fluo-8 calcium fluorescence, 1536-well. inhibition, % at 3 µM. Muscarinic acetylcholine receptor M1 (Homo sapiens), P11229. CHO-K1 hM1, ACh EC80 antagonist. hit rate 1.3% among 360,000;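 active = percent inhibition above its own plate's cutoff, namely the mean of that plate's compound wells plus 3 SD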;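 also: peak over basal fluorescence ratio during 140 s after agonist addition; 0% = ACh EC80 plus DMSO and 100% = DMSO alone without agonist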
Target sequence (P11229 whole entry, looked up): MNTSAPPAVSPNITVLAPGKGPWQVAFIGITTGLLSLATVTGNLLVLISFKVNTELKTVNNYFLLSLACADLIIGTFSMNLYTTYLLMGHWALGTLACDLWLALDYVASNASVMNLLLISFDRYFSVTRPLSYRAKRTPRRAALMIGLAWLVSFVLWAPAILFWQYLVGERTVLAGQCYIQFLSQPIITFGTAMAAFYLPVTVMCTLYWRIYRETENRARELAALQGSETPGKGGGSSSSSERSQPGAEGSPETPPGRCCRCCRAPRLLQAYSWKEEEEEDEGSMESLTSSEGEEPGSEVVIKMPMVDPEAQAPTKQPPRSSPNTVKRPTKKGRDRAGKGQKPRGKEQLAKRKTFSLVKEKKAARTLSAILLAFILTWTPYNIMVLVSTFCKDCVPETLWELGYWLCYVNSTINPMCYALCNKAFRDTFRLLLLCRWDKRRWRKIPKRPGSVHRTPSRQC
M1 ag = human M1 muscarinic receptor agonists, primary screen, Fluo-8 calcium fluorescence, CHO-K1 cells, HTS. hit rate 0.33% among 360,000. CHO-K1 hM1, agonist mode; 0% DMSO, 100% acetylcholine EC100. activation, % at 3 µM;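 active = activation above the run's mean compound activation plus 3 SD, cut at about 16% in these data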;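 also: peak over basal fluorescence ratio within a 140 s kinetic read after compound addition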
CHO-K1 Ca ag = counter-screen for M1 agonists: effect in parental CHO-K1 cells | Fluo-8 calcium fluorescence; scaled to maximal ATP response, vehicle zero | activation, % at 3 µM | hit rate 0.48% among 360,000 | AID 602248, 2012; in the data active = activation above about 15%;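 also: untransfected CHO-K1 host cells lacking M1 receptor as counterscreen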
M1 PAM = human M1 muscarinic receptor positive allosteric modulators, primary screen, CHO-K1 cells, Fluo-8 calcium fluorescence, 1536-well; hit rate 0.088% among 360,000; Muscarinic acetylcholine receptor M1 (Homo sapiens), P11229; CHO-K1 hM1, ACh EC20; 0% = ACh EC20, 100% = maximal ACh; AID 588819, 2011; activation, % at 3 µM; in the data active = activation above about 19%, passing the limit was not always enough
M1 PAM parental = nonselective calcium activators in parental CHO-K1 cells, primary screen, counter-screen for M1 PAM project, cell-based, Fluo-8 calcium fluorescence, full deck, 1536-well; ATP EC20; 0% at ATP EC20, 100% at ATP max; hit rate 0.02% among 360,000; activation, % at 3 µM;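 active = activation above the run cutoff, the mean activation of all test compounds plus 3 SD, cut at about 40% in these data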;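 also: peak over basal fluorescence ratio in a 140 s read after ATP addition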
The depositor's hits bear a star. This is a sample that favours compounds with a hit; in the whole collection about 2.3% have one here.

`O=C(CN1CCCC1)NCc1ccccc1` gave CHO-K1 Ca antag -15, M1 antag -7, M1 ag -3, CHO-K1 Ca ag 1, M1 PAM 6 and M1 PAM parental 29.
For COc1ccccc1C(CNC(=O)c1cccc(S(=O)(=O)Nc2ccc(F)cc2)c1)N1CCCC1 (stereo not given) the results were CHO-K1 Ca antag -1, M1 antag 101*, M1 ag -8, CHO-K1 Ca ag 0, M1 PAM -31 and M1 PAM parental -6.
Screening CC(C)c1nnc(SCC(=O)NCc2ccco2)n1C returned CHO-K1 Ca antag 30*, M1 antag -3, M1 ag 1, CHO-K1 Ca ag 0, M1 PAM 9 and M1 PAM parental -9.
COc1ccc(NC(=O)c2ccccc2OCc2ccc(F)cc2)c(OC)c1 was read as CHO-K1 Ca antag -23, M1 antag 6, M1 ag -8, CHO-K1 Ca ag 1, M1 PAM -8 and M1 PAM parental 43*.
For CCCN(CC(=O)Nc1ccccc1C)C(=O)c1ccc(COc2ccccc2)cc1 the results were CHO-K1 Ca antag -6, M1 antag -7, M1 ag -3, CHO-K1 Ca ag 4, M1 PAM 3 and M1 PAM parental -19.
`CN1CCN(C2Cc3ccccc3Sc3ccc(Cl)cc32)CC1` (stereo not given) gave CHO-K1 Ca antag 20, M1 antag 74, M1 ag -3, CHO-K1 Ca ag 7, M1 PAM -22 and M1 PAM parental -4.
Screening CC(OC(=O)CCCN=C1NS(=O)(=O)c2ccccc21)C(=O)c1ccccc1 (stereo not given) returned CHO-K1 Ca antag -4, M1 antag 5, M1 ag 19*, CHO-K1 Ca ag 16*, M1 PAM -3 and M1 PAM parental 6.
`O=C(COC(=O)C12CC3CC(CC(Br)(C3)C1)C2)Nc1cccc(S(=O)(=O)N2CCOCC2)c1` gave CHO-K1 Ca antag 3, M1 antag 19, M1 ag 0, CHO-K1 Ca ag 1, M1 PAM -4 and M1 PAM parental -5.
Screening Cn1nccc1C(=O)OCC(=O)Nc1ccccc1Cl returned CHO-K1 Ca antag 1, M1 antag 6, M1 ag -4, CHO-K1 Ca ag 0, M1 PAM 0 and M1 PAM parental -12.
c1ccc2c(c1)oc1c(-c3ccc4nccn4c3)cccc12 was read as CHO-K1 Ca antag -18, M1 antag -13, M1 ag -2, CHO-K1 Ca ag 1, M1 PAM 7 and M1 PAM parental 18.
`COc1ccc(-c2cc(NC(C)=O)c3ncc(-c4ccccc4)n3c2)cc1OC` gave CHO-K1 Ca antag 29*, M1 antag -1, M1 ag 1, CHO-K1 Ca ag 1, M1 PAM 6 and M1 PAM parental -16.
Screening OC[C@@H]1CN(Cc2ccccc2)C[C@H](n2cnc3c(NC4CC4)ncnc32)O1 returned CHO-K1 Ca antag -3, M1 antag -25, M1 ag 2, CHO-K1 Ca ag 0, M1 PAM 14 and M1 PAM parental 2.
For N#Cc1ccc(CN2CCN(C(=O)CNC(=O)Cc3cccc4ccccc34)CC2)cc1 the results were CHO-K1 Ca antag -6, M1 antag 2, M1 ag 23*, CHO-K1 Ca ag 9, M1 PAM -9 and M1 PAM parental 6.
NC(=O)c1ccc(N2CCN(S(=O)(=O)c3cccs3)CC2)c([N+](=O)[O-])c1 was read as CHO-K1 Ca antag 23, M1 antag 35*, M1 ag 3, CHO-K1 Ca ag 17*, M1 PAM -14 and M1 PAM parental -8.
Screening CC1(c2ccc3ccccc3c2)NC(=O)N(CC(=O)Nc2cccc(S(=O)(=O)N3CCOCC3)c2)C1=O (stereo not given) returned CHO-K1 Ca antag -8, M1 antag 1, M1 ag -10, CHO-K1 Ca ag 1, M1 PAM 8 and M1 PAM parental 18.
For CCOC(=O)C1=C(O)CSC1=Nc1ccccc1 the results were CHO-K1 Ca antag 8, M1 antag -7, M1 ag -2, CHO-K1 Ca ag -1, M1 PAM 8 and M1 PAM parental 1.
